Assay outcomes as filed in PubChem BioAssay.
Sampled rows, rich in hits. Any-hit rate of the full collection: about 3.7%.
FMDV inh: antivirals against foot and mouth disease virus. 1.2% of 410,000 active. FMDV antiviral cell-based qHTS. Potency, µM (titrated, usually from 57.9 µM), usual class: inhibitors; calls by dose curve; tested in HEK293T cells; note: read-out not given here; nearly all actives have a fitted effect of over 45% in size
RE007 growth inh: less growth of the S. pombe RE007 Vpr strain; 0.21% of 360,000 active; Potency, µM (series often up to 92.2 µM), hits mostly inhibitors; S. pombe RE007 Vpr strain, BacTiter-Glo ATP luminescence, 24 h; active = well fitted falling curve with a large enough effect; inconclusive = small, poorly fitted or top-dose-only effect; inactive = no such curve, though single readings can be large or run the other way; note: nearly all actives have a fitted effect of over 50% in size
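Fission yeast RE007 carrying one integrated HIV-1 vpr copy, seeded at OD 0.01 in PMG+AL medium with 23 nL pinned compound. Grown 24 h at 30 degrees; viability read by BacTiter-Glo luminescence after 5 min.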
TbPYK inhibitor: T. brucei pyruvate kinase inhibition | Q57TT1 | TbPYK enzyme, Kinase-Glo Plus ATP luminescence, 45 min | Potency, µM (titrated, usually from 76.8 µM), most hits filed as inhibitors | 0.12% of 410,000 active; note: nearly all actives have a fitted effect of over 50% in size
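Luminescence from Kinase-Glo Plus, added after a 45-minute room-temperature reaction, served as the end-point read-out. The enzyme and substrate were preincubated with compound before ADP (130 uM final) initiated turnover. Concentration-effect curves came from normalized qHTS data.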
Sm TGR block: inhibitors of Schistosoma mansoni thioredoxin glutathione reductase | Potency, µM (titrated, usually from 114 µM), actives largely listed as inhibitors | purified TGR, DTNB reduction, TNB absorbance 405 nm | 3% of 360,000 active | Q962Y6 | AID 485364; note: nearly all actives have a fitted effect of over 60% in size
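Kinetic colorimetric format: TGR-catalysed, NADPH-driven DTNB reduction monitored via TNB absorbance. Enzyme dispensed at 20 nM; compound exposure 15 min at room temperature before reaction start.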
Of the large screens only hits and unclear results are named; the others gave an inactive call. Unless noted, calls come from the whole dose curve; as a rule, active = well fitted curve in the direction sought with a large enough effect; inconclusive = small, poorly fitted or top-dose-only effect, or another doubt; inactive = no such curve, though single readings can be large; an effect the other way counts as inactive or inconclusive.

CCN(CCNC(=O)C1CCN(Cc2nc(-c3ccc(Cl)cc3)oc2C)CC1)c1ccccc1	FMDV inh inconclusive
O=C(NCc1ccco1)c1cccc(S(=O)(=O)N2CCCC2)c1	Sm TGR block 50.1µM
Cc1ccc(NC(=O)C2CCN(S(=O)(=O)c3ccc4[nH]c(=O)ccc4c3)CC2)cc1C	none (no result: RE007 growth inh)
COc1cccc(C(=O)Nc2ccc3nc(SCC(=O)N4CCc5ccccc54)sc3c2)c1	none (no result: RE007 growth inh)
CCN1CCCC1CNC(=O)c1cnn(-c2nccc(-c3ccco3)n2)c1C1CC1 (stereo not drawn)	none (no result: RE007 growth inh, TbPYK inhibitor, Sm TGR block)
Cn1c(N)c(C(=O)COC(=O)C2CCCCC2)c(=O)n(C)c1=O	none
Cc1noc(-c2ccc(Cl)cc2)c1C(=O)O/N=C(\N)c1ccc(C(C)(C)C)cc1	FMDV inh 25µM
COc1ccc(NS(=O)(=O)c2cnc(N)nc2)cc1Cl	none (no result: RE007 growth inh)
CC(C)(C)C1=CC=C(C(C)(C)C)C(=O)C1=O	Sm TGR block 25µM (no result: FMDV inh, RE007 growth inh, TbPYK inhibitor)
CCOC(=O)/C=C/C(=O)Nc1cccc([N+](=O)[O-])c1	FMDV inh 25.1µM, RE007 growth inh 8.91µM, TbPYK inhibitor inconclusive, Sm TGR block 0.708µM
COc1ccc(Cl)cc1NC(=S)NCCCN1CCCC1=O	Sm TGR block 50µM
COc1ccccc1-n1c(CNC(=O)c2cccs2)n[nH]c1=S	TbPYK inhibitor inconclusive
Cc1oc(-c2ccc3ccccc3c2)nc1CN(C)C(C)c1ccncn1 (stereo not drawn)	Sm TGR block 50µM
Cc1oc(-c2ccc(Cl)cc2)nc1CN1CCC(C(=O)NCCCN2CCN(c3cccc(Cl)c3)CC2)CC1	FMDV inh 25µM, Sm TGR block inconclusive (no result: RE007 growth inh)
COc1ccc(-c2nc(CS(=O)CC(=O)NC3CCC(C)CC3)c(C)o2)cc1OC (stereo not drawn)	Sm TGR block 35.5µM
N#C/C(=C\c1ccc([N+](=O)[O-])o1)c1nc2ccccc2[nH]1	FMDV inh 25µM
COc1cccc(NC(=O)CC(=O)c2ccc([N+](=O)[O-])cc2)c1	none
COc1cccc(N/C(SCc2cccc([N+](=O)[O-])c2)=C(/C#N)C(N)=O)c1	FMDV inh 35µM
CC(C)=CC(=O)Nc1cccc(S(=O)(=O)NC2=NCCCCC2)c1	none (no result: Sm TGR block)
CCN(CC)S(=O)(=O)c1ccc(N2CCCCC2)c(NC(=O)/C=C/c2ccc(OC)c(OC)c2)c1	none
O=[N+]([O-])/C(C(Cl)=C(Cl)Cl)=C(\Sc1ccccc1)N1CCCCC1	Sm TGR block 13µM
O=C(C1=NN(c2ccccc2)C2C(=O)N(c3ccc(Cl)cc3)C(=O)C12)c1ccccc1 (stereo not drawn)	none
CCCCc1c(-c2ccccc2OC)ncn1CCc1ccccc1OC	FMDV inh 22µM (no result: Sm TGR block)
COc1ccc(NC2CC(=O)N(c3ccc(C(=O)O)cc3)C2=O)cc1 (stereo not drawn)	none
Cn1c(=O)n(CCc2ccccc2)c(=O)c2c1nc1n2CCCN1Cc1ccccc1	FMDV inh 20µM
COc1ccc(CNC(=O)[C@H](C)N2C(=O)N3CCc4c([nH]c5ccccc45)[C@@]3(C)C2=O)cc1OC	FMDV inh 32µM
Cc1oc2ccc(O)c(CN3CCOCC3)c2c1C(=O)Nc1ccc(C(C)C)cc1	none (no result: RE007 growth inh)
O=c1c2ccccc2c(-c2cccc(C(F)(F)F)c2)nn1-c1ccccc1	none
Cc1ccc(C)c(SCC(=O)Nc2cccc(S(=O)(=O)NC3=NCCCCC3)c2)c1	none
CCOC(=O)N1CCN(C(=O)CCc2ccccc2)CC1	none
C#CCOCCOCCOCCNc1nc(N2CCN(C(=O)CCCCCCCCCCNC(=O)Cn3cc(CCCCCN)nn3)CC2)nc(N2CCN(C(=O)CCCCCCCCCCNC(=O)[C@@H](CCC(=O)O)n3cc(CCCCCN)nn3)CC2)n1	Sm TGR block 50µM
COc1ccccc1N(CC(=O)NCCSCc1ccccc1)S(=O)(=O)c1ccc(C)cc1	FMDV inh 35µM
COc1ccc(-c2cc(C)cc3c2OC(CNC(=O)/C=C/c2ccncc2)C3)nn1 (stereo not drawn)	none (no result: RE007 growth inh, TbPYK inhibitor, Sm TGR block)
CCCCCc1c(-c2ccc(F)cc2)ncn1CCc1ccccc1OC	FMDV inh inconclusive, RE007 growth inh inconclusive (no result: Sm TGR block)
O=C(Nc1nc2ccccc2[nH]1)c1ccccc1F	FMDV inh 3.16µM, RE007 growth inh 6.31µM, TbPYK inhibitor inconclusive
Cc1ccc(C(=O)NCc2ccco2)cc1S(=O)(=O)N1CCCC1	Sm TGR block 39.8µM
CCOC(=O)c1cnc2ccc(OCC)cc2c1NCc1ccccc1OC	FMDV inh 18µM
Cc1ccc(CNC(=O)CCc2c(C)nc3c4c(C)cc(C)nc4nn3c2C)cc1	none (no result: RE007 growth inh)
COC(=O)C1=C(C)N(Cc2ccccc2)C(=NCC2CC2)N[C@H]1c1ccc(Br)cc1	none (no result: FMDV inh, RE007 growth inh, TbPYK inhibitor)
CCCOc1ccc(CNC(=O)C2CCN(C(=O)c3sccc3-n3cccc3)CC2)cc1	none (no result: RE007 growth inh)
O=C1CCCc2c1cc(C(=O)O)c(=O)n2-c1ccccc1	none
COc1ccc(-c2nnc(SCC(=O)NCc3ccco3)n2C)cc1	Sm TGR block 44.7µM
COc1ccc2c(c1)sc1ncc(C(=O)NCc3cccc(Cl)c3)c(=O)n12	none (no result: RE007 growth inh)
S=c1[nH]nc(-c2ccccn2)n1/N=C/c1ccccc1	TbPYK inhibitor inconclusive
O=C1CN(C(=O)CNCc2cccc(Cl)c2)c2ccccc2N1	Sm TGR block 45µM
COc1cc(NC(=O)Cn2nc(C(F)(F)F)c(Br)c2C)cc([N+](=O)[O-])c1	FMDV inh 40µM
Cc1cn2c(=O)cc(COc3cccc(NC(=O)c4ccc(C(C)(C)C)cc4)c3)nc2s1	none (no result: RE007 growth inh)
CC(=O)N(/N=C/c1ccc([N+](=O)[O-])o1)c1nc2ccccc2c(=O)n1-c1ccccc1	Sm TGR block 40µM
COc1ccccc1N(CC(=O)NCCSCc1ccccc1)S(=O)(=O)c1ccccc1	FMDV inh inconclusive (no result: Sm TGR block)
O=C(NCc1ccc(Cl)cc1)c1cnc2sc(N3CCCC3)nn2c1=O	none (no result: RE007 growth inh)
COC(=O)c1cc(NC(=O)c2cc3c(-c4ccccc4F)nn(C)c3s2)cc(C(=O)OC)c1	none (no result: RE007 growth inh)
COC(=O)CCC(=O)OC1(C)C(=O)C2=CN(Cc3ccc(OC)cc3)C(c3ccc(OC)cc3)=CC2=C(Br)C1=O (stereo not drawn)	none (no result: Sm TGR block)
CCOC(=O)NC1(Nc2ccc(Cl)cn2)Oc2ccccc2O1	Sm TGR block 7.1µM (no result: FMDV inh, RE007 growth inh, TbPYK inhibitor)
Cc1cccc(C)c1NC(=O)Cn1c(=O)n(CCC(=O)NCc2ccc3c(c2)OCO3)c(=O)c2sccc21	none (no result: RE007 growth inh)
Cn1ncc2cc(NC(=S)NC(=O)c3ccccc3)ccc21	Sm TGR block 18µM
CC(=O)n1cc(C(C[N+](=O)[O-])SCCN)c2ccccc21 (stereo not drawn)	FMDV inh inconclusive, RE007 growth inh inconclusive, TbPYK inhibitor inconclusive, Sm TGR block 8.9µM
CC(C)CCNC(=O)C(c1ccc(O)cc1)N(Cc1cccs1)C(=O)C1COc2ccccc2O1 (stereo not drawn)	FMDV inh inconclusive
COc1cc(NS(=O)(=O)c2ccc(NC(=S)NC(=O)C(C)(C)C)cc2)nc(OC)n1	none
CCn1c2ccccc2c2c3ncc4cccn4c3ccc21	Sm TGR block 28µM
COc1cccc(-c2nn(-c3ccccc3)cc2C(=O)n2nnc3ccccc32)c1	FMDV inh 40µM
Cn1cc(S(=O)(=O)N2CCc3ccccc32)cc1C(=O)Nc1ccc(Cl)cc1	FMDV inh 28µM
CC(=O)n1nc(-c2ccco2)nc1SCc1ccccc1	Sm TGR block 32µM
C=CCn1c(SCC(=O)N2CCc3ccccc3C2)nc2sc(C)cc2c1=O	FMDV inh 22µM
Fc1ccc(C2Nc3cccc4cccc(c34)N2)cc1	Sm TGR block 18µM
CCCN(CCC)c1cc(C)nc2nc(-c3ccc(C(C)(C)C)cc3)nn12	none (no result: RE007 growth inh)
